# Screens: PubChem, National Center for Advancing Translational Sciences (NCATS)
# Vaccinia mCherry – vaccinia inhibition (mCherry reporter) | Vaccinia virus mCherry reporter infection, fluorescence | Potency, µM (top dose mostly 36.5 µM), inactives show at the highest dose activity change, negative = inhibition, hits mostly inhibitors | 310,000 compounds, 0.63% hits | AID 720579; calls by dose curve; tested in A549 cells; note: potency is the fitted concentration of half-maximal effect; nearly all actives have a fitted effect of over 35% in size
# Vaccinia Venus – inhibitors of vaccinia virus (Venus reporter). 330,000 compounds, 0.46% hits. Vaccinia virus Venus reporter expression, fluorescence. Potency, µM (top dose mostly 36.5 µM), for the others: top-dose activity change, negative = inhibition, hits mostly inhibitors; calls by dose curve; tested in A549 cells; note: potency is the fitted concentration of half-maximal effect; nearly all actives have a fitted effect of over 30% in size
# Lassa entry inh – blocks Lassa virus binding to or entry into cells; 300,000 compounds, 1.2% hits; AID 540256; Lassa virus pseudotype entry inhibition, cell reporter; Potency, µM (top dose mostly 37.9 µM), for inactives: at the highest dose activity change, negative = inhibition, actives largely listed as inhibitors; calls by dose curve; tested in HEK293 cells; note: potency is the fitted concentration of half-maximal effect; nearly all actives have a fitted effect of over 50% in size
# FMDV antiviral – blocks foot and mouth disease virus | FMDV antiviral cell-based qHTS | AID 1159524 | 410,000 compounds, 1.2% hits | Potency, µM (doses to about 57.9 µM), for the others: at the highest dose activity change, negative = inhibition, actives largely listed as inhibitors; calls by dose curve; tested in HEK293T cells; note: read-out not given here; potency is the fitted concentration of half-maximal effect; nearly all actives have a fitted effect of over 45% in size
# MARV entry inh – inhibitors of Marburg virus binding or cell entry; Marburg virus pseudotyped entry inhibition, cell reporter; Potency, µM (series often up to 37.8 µM), inactives show at the top dose activity change, negative = inhibition, most hits filed as inhibitors; 300,000 compounds, 1.8% hits; calls by dose curve; tested in HEK293 cells; note: potency is the fitted concentration of half-maximal effect
# HCMV antiviral – human cytomegalovirus inhibition. activity change, negative = inhibition, % at 57.5 µM. 410,000 compounds, 4.5% hits. HFF cells, HCMV-luciferase reporter, 72 h; stronger effect = lower value; in the data active = activity change below about -60%; inconclusive = no clear call, values can overlap the other calls; inactive = above about -39%
#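 Luciferase read-out from HCMV-luciferase-infected HFFs (MOI 1 PFU/cell) 72 h post infection at 37C; compounds added after 16 h cell attachment; activity normalized between buffer-only basal and Salinomycin (10uM) inhibitor controls.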
# An asterisk follows results filed as active; i = inactive; ? = inconclusive; . = no result given; ! = not active in a repeat; [ ] = another dose, or the depositor's remark. Shown are actives, neighbours in structure and some others; about 6.5% of the full set was active somewhere. % is set by controls: 0 for no effect and ±100 for the full control effect.
SMILES,Vaccinia mCherry,Vaccinia Venus,Lassa entry inh,FMDV antiviral,MARV entry inh,HCMV antiviral
COc1ccc(F)cc1S(=O)(=O)NCC(c1ccco1)S(=O)(=O)c1cccs1 (configuration not stated),-10.9%,-12.0%,-6.3%[46.1 µM],79.9%,.,-62.9*
O=C(c1cc2nc(-c3ccccc3)cc(C(F)(F)F)n2n1)N1CCN2CCCC2C1 (configuration not stated),-14.1%,-20.7%,?,-23.0%,3.2%[46.1 µM],-35.5
CC[C@H](C)[C@@H]1NC(=O)CNC(=O)c2csc(n2)[C@H](C(C)(C)O)OC(=O)C(C)(C)[C@H](CCCC(C)(Cl)Cl)OC(=O)c2csc1n2,5.62µM*,6.31µM*,.,-14.5%,.,-78.8*
NC(=S)c1ccc[n+]([C@@H]2O[C@@H](COP(=O)([O-])OP(=O)(O)OC[C@H]3O[C@@H](n4cnc5c(N)ncnc54)[C@H](OP(=O)(O)O)[C@@H]3O)C(O)C2O)c1 (some centres not stated),.,.,13.7%,.,22.8%,.
CN1OC(C)(CC(=O)NCc2ccccc2F)N=C1c1ccccc1Cl (configuration not stated),.,.,.,.,.,0.7
CCOc1ccc(Br)cc1CNc1ccc2c(c1)OCCO2,-7.5%,-5.5%,-8.4%,-19.2%,?,-64.9*
COc1ccc(CC(=O)Nc2cccc(-c3nnc(-c4ccc(C)cc4)o3)c2)cc1OC,-12.4%,-3.3%,?,3.98µM*,9.2µM*,-93.0*
CCN(CC)CC#CCC(O)(c1ccccc1)c1ccccc1,-2.4%,-15.4%,-28.0%,-15.8%,?,-2.4
NC(=S)N/N=C/c1ccccc1,5.62µM*,?,5.7%,-8.8%,3.3%,-36.4
O=C(Cn1c(=O)n(-c2cccc(Cl)c2)c(=O)c2sc3ccccc3c21)N1CCCC1,-7.4%,-8.6%,-18.5%[46.1 µM],-5.8%,-2.5%[46.1 µM],-81.0*
CN(C)S(=O)(=O)c1cccc(C(=O)NCC(=O)NC2CCN(Cc3ccccc3)CC2)c1,i,9.0%,10.0%[46.1 µM],-11.4%,-7.9%[46.1 µM],-14.5
OC(COc1ccc(CNCCc2ccccc2F)cc1)CN1CCCCC1 (configuration not stated),.,.,?,-9.9%,2.31µM*,-33.3
CC[C@H](C)Cc1cn([C@@H](CCCCNC(=O)OC(C)(C)C)C(=O)NCCCCCCCCCCC(=O)N2CCN(C(=O)OC(C)(C)C)CC2)nn1,-14.2%,?,.,14.1µM*,.,21.1
CCOc1ccc(C(=O)Nc2cc(-c3nc4ccccc4[nH]3)ccc2Cl)cc1[N+](=O)[O-],-22.2%,?,?,-10.9%,8.91µM*,-85.3*
COc1ccc(C)cc1NC(=O)CN1c2ccccc2S(=O)(=O)c2ccccc21,2.8%,-0.2%,9.4%[46.1 µM],-25.2%,.,13.8
Cc1cc(Oc2ccc(C)c(Cl)c2)nc(SCC(=O)c2ccccc2)n1,-21.3%,-15.7%,?,?,?,-73.6*
O=c1c(-c2cc(F)cc(F)c2)nc2cnc(N3CCOCC3)nc2n1Cc1ccc(F)cc1,.,.,.,-10.2%,.,.
O=C(O)CSc1nc2c(c(C(F)(F)F)n1)CCCC2,15.6%,-3.1%,-13.5%,-8.0%,5.6%[46.1 µM],-96.0*!
CN(C)c1ccc(C=C2c3ccccc3-c3ccccc32)cc1,-22.3%,-11.9%,.,.,.,.
c1ccc2nc(-c3ccncc3)ccc2c1,.,.,?,35.2%,-12.9%,23.3
O=C1C=C(Nc2ccccc2)C(=O)c2ccccc21,-25.3%,?,.,9.1%,.,-29.8
COc1ccc(N2C(=O)CSC(c3ccccc3)C2=O)cc1 (configuration not stated),-8.7%,-0.5%,13.0%,-6.3%,-6.4%[46.1 µM],-105.0*
CC(C(=O)Nc1ccc(F)c(Cl)c1)N1Cc2ccccc2C1=O (configuration not stated),-14.9%,-9.0%,7.3%[46.1 µM],-8.7%,.,2.2
COc1cc(/C=C/C(=O)c2ccc(O)cc2)ccc1OCC#N,12.6µM*,12.6µM*,1.58µM*,28.2µM*,?,-98.2*
Cn1cnc([N+](=O)[O-])c1Sc1nnc(-c2ccccc2)c(-c2ccccc2)n1,.,.,.,.,.,135.5
SMILES,Vaccinia mCherry,Vaccinia Venus,Lassa entry inh,FMDV antiviral,MARV entry inh,HCMV antiviral
O=C(Nc1ccc(OCC(F)(F)C(F)F)c(C(F)(F)F)c1)c1ccccc1O,?,10µM*,?,?,?,-97.1*
CCCCCn1c(CN2CCN(c3ccc(OC)cc3)CC2)nc2c1c(=O)[nH]c(=O)n2C,-15.9%,-0.3%,?,0.0%,-9.4%[46.1 µM],-3.6
CC1CN(CCNC(=O)C2CCCc3c2[nH]c2ccccc32)Cc2ccccc2O1 (configuration not stated),-15.4%,-11.2%,.,?,.,.
COc1c(C=O)c(=O)[nH]c2c(OC)cccc12,.,.,.,0.0%,.,.
O=C(Nc1ccccn1)NC1CCS(=O)(=O)C1 (configuration not stated),.,.,?,-19.4%,-15.6%,-102.9*
COc1ccccc1-c1ccnc(-n2ncc(C(=O)N3CCCCC3c3cccnc3)c2C)n1 (configuration not stated),i,-7.7%,.,12.8%,.,.
COCCn1c(-c2ccco2)csc1=Nc1cccnc1,.,.,-0.1%,-21.2%,11.7%,59.1
CCNC(=S)N1CCN(c2ccccn2)CC1,-6.0%,-14.1%,4.4%[46.1 µM],8.4%,-5.5%[46.1 µM],1.6
Cc1ccc(C#C[C@@H]2C=C[C@H](Oc3ccc4c(c3)OCO4)[C@@H](CO)O2)c(C)c1,.,.,.,.,11.5%[14.2 µM],.
O=C1[C@H]2[C@H]3[C@H](O)[C@H](O)C/C(=N/OC[C@@H](O)COCc4ccco4)[C@@H]3CC[C@@H]2C(=O)N1C[C@@H]1CCCO1,.,.,.,.,3.6%[14.2 µM],.
CC(=O)Nc1ccc(NC(=O)Cc2sc(-c3cccnc3)nc2-c2ccc(C)cc2)cc1,i,-21.6%,-26.4%[46.1 µM],30.7%,?,-24.7
O=C(Cc1sc(-c2ccccc2)nc1-c1ccccc1)Nc1ccc(Cl)cc1,-14.2%,-7.5%,3.2%,-16.0%,-6.6%,-76.0*
Cc1cc(=O)n(Cc2cccc(Cl)c2)c2c1c(C)nn2-c1ccccc1,-6.2%,-4.8%,-3.6%[46.1 µM],-3.9%,.,15.7
O=C(c1ccc(S(=O)(=O)N2CCCCC2)cc1)N1CCN(CCN2C(=O)c3cccc4cccc(c34)C2=O)CC1,-2.0%,-4.3%,4.4%,15.8µM*,?,?
CCCCCOC(=O)CSc1ncnc2sc3c(c12)CCC(C)C3 (configuration not stated),-9.4%,-9.1%,?,-5.1%,3.8%[46.1 µM],9.0
C=CC[n+]1cccc2cccc(O)c21,i,-10.1%,.,.,.,.
CC(C)(C)N(Cc1ccccc1)C(=O)CN1C(=O)NC2(CCCCCC2)C1=O,.,.,.,-25.3%,.,-61.3*
CCCC(=O)NC(C)c1nc2ccccc2n1Cc1ccccc1 (configuration not stated),2.3%,4.4%,7.1%[46.1 µM],-13.4%,?,0.6
CCOc1ccc(C(=O)Nc2cc(-c3nc4ccccc4[nH]3)ccc2C)cc1[N+](=O)[O-],.,?,?,-22.1%,?,53.6
Cc1onc(-c2c(F)cccc2Cl)c1-c1ncc(-c2ccc(Cl)cc2)o1,.,.,.,.,.,-76.0*
Cc1cc2nc(N=C(N)N)nc(C)c2cc1C,.,.,.,?,.,-99.1*
CCCCCCCCCCCCCCCCOC[C@H](COP(=O)([O-])OCC[N+](C)(C)C)OC(=O)NC,-16.6%[3.33 µM],-11.8%[3.33 µM],.,-10.5%[6.7 µM],.,.
CCN(CC)Cc1c(O)ccc2c1O/C(=C\C=C\c1ccccc1)C2=O,1.9%,9.6%,.,-1.3%,.,?
Cc1cc(Cl)c(S(=O)(=O)N2CCN(c3ccccn3)CC2)cc1OCC(=O)NC1CCCCC1,.,.,.,22.4µM*,.,-76.9*
COc1ccccc1/C=C/C(=O)c1cc(Br)ccc1OC(=O)c1ccco1,-13.7%,?,-5.7%,?,?,15.4
CCc1ccc(CN(C)C(=O)c2cc(COc3cccc4cnccc34)on2)cc1,.,.,.,?,.,-99.0*
N#CC(C#N)=C/C(C#N)=C(/N)N1CCN(c2ccc(Cl)cc2)CC1,.,.,9.5%,17.8µM*,-19.4%,-16.0
